Bioassay records (PubChem BioAssay)
Sm TGR inh – S. mansoni TGR enzyme inhibition. Q962Y6. purified TGR, DTNB reduction, TNB absorbance 405 nm. Potency, µM (doses to about 114 µM), actives largely listed as inhibitors. 360,000 compounds, 3% hits. AID 485364; also: nearly all actives have a fitted effect of over 60% in size
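Kinetic colorimetric format: TGR-catalysed, NADPH-driven DTNB reduction monitored via TNB absorbance. Enzyme dispensed at 20 nM; compound exposure 15 min at room temperature before reaction start.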
Shiga toxin inh – inhibitors of Shiga toxin in Vero cells. Vero cells, Shiga toxin protein synthesis inhibition reporter. inhibition, % at 38.7 µM. 290,000 compounds, 9.2% hits. AID 2315; in the data active = inhibition mostly above about 28%, no sharp cut-off; inactive = mostly below about 43%
Pf growth 48h – P. falciparum growth inhibition at 48 hours (one generation) | P. falciparum luciferase growth in erythrocytes, 48 h | Potency, µM (doses to about 28.7 µM), actives largely listed as inhibitors | 310,000 compounds, 5.9% hits | AID 504832
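Compounds are pin-transferred into medium, infected erythrocytes (2% hematocrit, 0.1% parasitemia final) are added, and plates sit one parasite generation at 37 C in 5% CO2. Detection reagent is then added and luminescence measured.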
NS1 inh – blocks influenza NS1 protein function; Potency, µM (series often up to 46.1 µM); 270,000 compounds, 0.4% hits; AID 2326; calls by dose curve; also: actives are rising curves; nearly all actives have a fitted effect of over 50% in size
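Compounds were scored for reversing the slow growth caused by influenza A NS1 in S. cerevisiae, measured by optical density at 600 nm. Assay medium contained 2% galactose at pH 6.0; NS1-free yeast of the same strain were the positive control.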
Pf growth 96h – P. falciparum growth inhibition at 96 hours | Potency, µM (highest dose often 28.7 µM), usual class: inhibitors | AID 504834 | P. falciparum luciferase reporter growth, 96 h | 320,000 compounds, 6.9% hits
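Delayed-death screen, second-generation endpoint: infected erythrocytes, 2% hematocrit, 0.05% parasitemia final; 96 hours at 37 C, 5% CO2; luciferase detection reagent; luminescence decrease equals reduced growth.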
CHX counter – affects cycloheximide protein synthesis inhibition readout, counter-screen. max response, %. 300,000 compounds, 12% hits. cell reporter, cycloheximide protein synthesis inhibition counterscreen; in the data active = max response mostly above about 13%, no sharp cut-off; inactive = mostly below about 14%; also: read at 38.3 µM for the half of the compounds with a filed dose
Hits are given with their value; [ ] = dose if it differs, or a comment. Most compounds without a hit are left out; they make up all but 21% or so of the library. Unless noted, calls follow the shape of the dose curve; as a rule, active = well fitted curve in the direction sought with a large enough effect; inconclusive = small, poorly fitted or top-dose-only effect, or another doubt; inactive = no such curve, though single readings can be large; an effect the other way counts as inactive or inconclusive.

What do the screens show for `C[C@]12CCC(=O)C=C1CC[C@H]1[C@@H]3CC[C@](O)(C(=O)CO)[C@@]3(C)C[C@H](O)[C@@]12F`?
Pf growth 48h: inactive; Pf growth 96h: inconclusive

Results for COc1ccc(Cn2c(-c3ccc(OC)c(O)c3)nc3ccccc32)cc1O ?
Sm TGR inh: inactive; Shiga toxin inh: 75.2; Pf growth 48h: inactive; NS1 inh: inactive; Pf growth 96h: inactive; CHX counter: 26.8

What do the screens show for `COCCOC(=O)N/C=C\c1nc2ccccc2c(=O)[nH]1`?
Sm TGR inh: inactive; Shiga toxin inh: inactive; Pf growth 48h: inactive; NS1 inh: inactive; Pf growth 96h: inactive; CHX counter: inactive

How did O=C(CNC(=O)C1CCCCC1)Nc1ccc(Cl)cc1 do in these assays?
Sm TGR inh: inactive; Shiga toxin inh: 30; Pf growth 48h: inactive; NS1 inh: inactive; Pf growth 96h: inactive; CHX counter: 23

Results for Cc1cc(C(=O)COC(=O)c2n[nH]c(=O)c3ccccc23)c(C)n1C(C)C ?
Sm TGR inh: inactive; Pf growth 48h: inactive; Pf growth 96h: inactive

How did CCOc1ccc(NC(=O)c2nnn(CC(=O)Nc3ccccc3OC)c2N)cc1 do in these assays?
Sm TGR inh: inactive; Shiga toxin inh: inactive; Pf growth 48h: inactive; NS1 inh: inactive; Pf growth 96h: inconclusive; CHX counter: 19

What do the screens show for `CCOc1cc(C(=O)Nc2cc3c(cc2N2CCOCC2)n(C)c(=O)n3C)cc(OCC)c1OCC`?
Sm TGR inh: inactive; Shiga toxin inh: inactive; Pf growth 48h: inactive; NS1 inh: inactive; Pf growth 96h: 8.28µM; CHX counter: inactive

How did CCc1ccc(NC(=O)NCCN2CCN(c3ccc(OC)cc3)CC2)cc1 do in these assays?
Sm TGR inh: inactive; Shiga toxin inh: inactive; Pf growth 48h: inactive[0.00184 µM]; NS1 inh: inactive; Pf growth 96h: 13.1µM; CHX counter: inactive

How did COc1ccc(NC(=O)c2c(OC)cccc2OC)c(OC)c1 do in these assays?
Sm TGR inh: inconclusive; Shiga toxin inh: inactive; Pf growth 48h: 4.7µM; NS1 inh: inactive; Pf growth 96h: inconclusive; CHX counter: inactive

Results for Cc1ccc(CN2CCN(CC(=O)N/N=C/c3ccccc3F)CC2)cc1 ?
Sm TGR inh: inactive; Shiga toxin inh: 118; Pf growth 48h: inactive; NS1 inh: inactive; Pf growth 96h: inactive; CHX counter: 37

What do the screens show for `N/C(=N\OC(=O)c1ccc2c(c1)OCO2)c1ccc(Cl)cc1`?
Sm TGR inh: inactive; Shiga toxin inh: 90.5; Pf growth 48h: inconclusive; NS1 inh: inactive; Pf growth 96h: inconclusive; CHX counter: 61.7

What do the screens show for `C=C(C)COc1ccc(-c2nc(N)nc(C(F)(F)F)c2-c2ccc(OC)cc2)c(O)c1`?
Sm TGR inh: inactive; Shiga toxin inh: inactive; Pf growth 48h: 2.9µM; NS1 inh: inactive; Pf growth 96h: 2.1µM; CHX counter: inactive

What do the screens show for `O=C(Nc1cccc(O)c1)C(=O)Nc1ccccn1`?
Sm TGR inh: inactive; Shiga toxin inh: inactive; Pf growth 48h: inactive; NS1 inh: inactive; Pf growth 96h: inactive; CHX counter: 16

How did COc1ccc(CCNC(=S)NCCc2c[nH]c3ccccc23)cc1 do in these assays?
Sm TGR inh: inactive; Shiga toxin inh: inactive; Pf growth 48h: inactive; Pf growth 96h: inactive; CHX counter: inactive

How did C[C@H]1CCCC(=O)CCC/C=C/c2cc(O)cc(O)c2C(=O)O1 do in these assays?
Sm TGR inh: inactive; Shiga toxin inh: inactive; NS1 inh: inactive; Pf growth 96h: 13.1µM; CHX counter: inactive

How did CCOc1ccc(-c2nc(S(=O)(=O)c3ccccc3)c(N3CCC(C(N)=O)CC3)o2)cc1 do in these assays?
Sm TGR inh: 35µM; Shiga toxin inh: inactive; Pf growth 48h: inconclusive; NS1 inh: inactive; Pf growth 96h: 15µM; CHX counter: inactive

What do the screens show for `COc1ccc(NC(C)=O)cc1NC(=O)c1cccc(S(=O)(=O)N2CCc3ccccc32)c1`?
Sm TGR inh: inactive; Pf growth 48h: 13.1µM; Pf growth 96h: inconclusive

Results for O=C(O)c1cccc(-c2nnn(Cc3ccccc3Cl)n2)c1 ?
Sm TGR inh: inactive; Shiga toxin inh: 96; Pf growth 48h: inactive; NS1 inh: inactive; Pf growth 96h: inactive; CHX counter: 41

What do the screens show for `CCOC(=O)c1c(C)[nH]c(C)c1S(=O)(=O)N1CCC(C(=O)NCc2ccccc2Cl)CC1`?
Sm TGR inh: inactive

What do the screens show for `CC(C)OCCOc1ccc2oc(-c3ccco3)cc(=O)c2c1`?
Sm TGR inh: inactive; Shiga toxin inh: inactive; Pf growth 48h: inconclusive; NS1 inh: inactive; Pf growth 96h: inactive; CHX counter: 19.5

How did CCOc1ccc(/C=C/C(O)=C2/C(=O)NC3(C)CC2c2ccccc2O3)cc1OC (configuration not stated) do in these assays?
Sm TGR inh: inactive; Shiga toxin inh: inactive; Pf growth 48h: inconclusive; Pf growth 96h: inconclusive; CHX counter: inactive

Results for CC(=O)Nc1ccc(S(=O)(=O)NC(CC(=O)NCCc2ccccc2)C(C)C)cc1 (configuration not stated) ?
Sm TGR inh: inactive; Shiga toxin inh: inactive; NS1 inh: inactive; Pf growth 96h: inactive; CHX counter: 30.6

What do the screens show for `O=C(Nc1ccc(F)cc1)Nc1ccc(Cl)cn1`?
Sm TGR inh: inactive; Shiga toxin inh: 62; Pf growth 48h: inactive; NS1 inh: inactive; Pf growth 96h: inactive; CHX counter: 23

What do the screens show for `O=C(O)CC(NNC(=O)c1ccccc1)C(=O)Nc1ccc([N+](=O)[O-])cc1` (configuration not stated)?
Sm TGR inh: inactive; Shiga toxin inh: 67.5; Pf growth 48h: inactive; NS1 inh: inactive; Pf growth 96h: inactive; CHX counter: 36.5

What do the screens show for `CC(=O)c1cccc(S(=O)(=O)N2CCC(C(=O)O)(c3ccccc3)CC2)c1`?
Sm TGR inh: inactive; Shiga toxin inh: inactive; Pf growth 48h: inactive; NS1 inh: inactive; Pf growth 96h: inactive; CHX counter: inactive

What do the screens show for `Cn1c(CNC(=O)Nc2cccc(Cl)c2)nnc1SCc1ccccc1`?
Sm TGR inh: inactive; Shiga toxin inh: inactive; Pf growth 48h: inconclusive; NS1 inh: inactive; Pf growth 96h: 13.1µM; CHX counter: inactive

What do the screens show for `CC(C)(C)C(=O)Nc1ccc(Cl)c(-c2nc3ccccc3[nH]2)c1`?
Sm TGR inh: inactive

How did COc1ccc2cc(CNc3ccc(C)cc3)c(=O)n(CC(=O)Nc3cccc(C(F)(F)F)c3)c2c1 do in these assays?
Sm TGR inh: inactive

How did COc1cc(CNCCO)cc(Br)c1OCc1ccccc1Cl do in these assays?
Sm TGR inh: inactive; Shiga toxin inh: inactive; Pf growth 48h: inconclusive; NS1 inh: inactive; Pf growth 96h: 11.7µM; CHX counter: inactive

What do the screens show for `O=C(Nc1cccc(C(=O)O)c1)/C(=C/c1ccc([N+](=O)[O-])cc1)NC(=O)c1ccccc1`?
Sm TGR inh: inactive; Shiga toxin inh: inactive; Pf growth 48h: inactive; NS1 inh: inactive; Pf growth 96h: inactive; CHX counter: inactive

How did Cc1cc(=O)oc2cc(OCC(=O)N3CCCC3)c(Cl)cc12 do in these assays?
Sm TGR inh: inactive; Pf growth 48h: inactive; Pf growth 96h: inactive

What do the screens show for `COc1ccc(/C=N/NC(N)=S)cc1OC(=O)c1ccccc1`?
Sm TGR inh: inactive; Shiga toxin inh: inactive; NS1 inh: inactive; Pf growth 96h: inactive; CHX counter: inactive

How did CC(C)n1ncc2c(C(=O)Nc3cccc(S(=O)(=O)N(C)C)c3)cc(C3CC3)nc21 do in these assays?
Sm TGR inh: inactive; Pf growth 48h: 11.7µM; Pf growth 96h: inconclusive
